The values below come from ChEMBL document CHEMBL4513216, “Probing the Open Global Health Chemical Diversity Library for Multistage-Active Starting Points for Next-Generation Antimalarials” (ACS Infect Dis, 2020).

Screen size: about 69,000 compounds; about 8,600 (12%) showed an effect of 50% or more. This excerpt belongs to a sample that is enriched for strong results.

In the assay the test system is Plasmodium berghei. Nature of the assay: Screen against P. berghei liver stage (PbLuc), transformed with Luciferase, at 10uM. It is filed as functional, HepG2. The following applies: tested at 10 uM.
With `Cc1nc(CCNCc2c(C)nn(C)c2N2CCOCC2)cs1`, the INHIBITION was -1%.
For `Cc1ccccc1S(=O)(=O)N[C@@H]1CC[C@@H](N2CCNC(=O)C2)[C@@H]1O` the value was 6.65%; for `Cc1cccc(N2CC3(CCN(c4nncs4)C3)CC2=O)c1` (stereo unspecified), 14.5%; for `CNC(=O)N1CCc2cc(C(=O)NCC3CC3)c(NC(C)C)nc2CC1`, -114%.
For `O=C(NCC1CC1)C1=NOC2(CCN(Cc3ccsc3)C2)C1` (stereo unspecified) the value was 38.5%.
For `O=S(=O)(N[C@@H]1CCO[C@]2(CCN(CC3CCOCC3)C2)C1)C1CC1` the value was 1.48%; for `CCOCC1CN(C(=O)c2cnoc2C)Cc2cnn(C)c21` (stereo unspecified), -11.2%; for `Cc1cc(CN2CCC(CNC(=O)CN3CCCCCC3)C2)[nH]n1` (stereo unspecified), 10.7%.
With `OCCN1CCN(Cc2coc(-c3ccc(Cl)cc3)n2)CC1`, the INHIBITION was determined as 11.6%.
For `Cc1nnsc1CN(C)Cc1ccc(C(=O)Nc2sccc2C#N)cc1` the value was 55.4%; for `O=C(CCC1CCCO1)NS(=O)(=O)c1ccc(Cl)cc1` (stereo unspecified), -11.4%.
For `CCN1CCC2(CC1)CC(CC(=O)N(C)C)c1ccc(F)cc12` (stereo unspecified), the INHIBITION worked out at 53%.
Then `COc1ccc(CN2CC(O)CN(C(=O)C3CCC3)CC2=O)cc1` (stereo unspecified), with 41.1%; and `CC(c1ccccn1)N(C)Cc1cc2cc3c(cc2[nH]c1=O)OCO3` (stereo unspecified), with 21.8%.
For the molecule `CC1CCN(CCCNS(=O)(=O)c2cc(F)cc(F)c2)CC1`, the INHIBITION stood at 51.4%.
Then `COCCc1noc(CNC2CCCC(C)(C)C2)n1` (stereo unspecified), with 20.2%; and `CC(c1ccc2c(c1)OCO2)n1cc2nc(N(C)C)[nH]cc-2c1=O` (stereo unspecified), with 39.3%.
For `Cc1cc(C2CCCN2Cc2ccc(S(=O)(=O)N3CCCC3)o2)on1` (stereo unspecified) the value was 19.2%; for `O=C(c1ccoc1)N1CCOC2(COCCN(CC3CC3)C2)C1` (stereo unspecified), 71.3%.
On to `Cc1nc(C)n(CC2CCCCN2CCc2ccncc2)n1` (stereo unspecified), for which the INHIBITION is recorded as 4%.
Then `CSCCC(C)(O)CNC(=O)c1ccsc1` (stereo unspecified), with 8.61%; and `OC(COCc1ccccc1)CSc1nnc2ccccn12` (stereo unspecified), with 42.6%.
For `Cc1cc(N2CCC(n3cc(CN4CCSCC4)nn3)CC2)ccn1` the value was 30.9%.
Turning to `O=C(Cn1nc(Br)nc1Br)N1CCCC1`, the INHIBITION is on record as 27.4%.
`Cn1cc(-c2c(C#N)c(N)nc3c2CCc2[nH]ccc2-3)cn1`: the INHIBITION came out at 60.1%.
For `O=C(c1ccsc1)N1CCc2nnc(COc3cncnc3)n2CC1` the value was 53.9%; for `Fc1cnc(N2CCO[C@H]3CN(CC4CCC4)C[C@H]32)nc1`, 12.2%; for `Cc1cccc(C2(CNC(=O)c3ccnc(N(C)C)c3)CCOCC2)c1`, 13.5%.
For `CCS(=O)(=O)N1C[C@@H](c2cc(O)nc(C)n2)[C@H](c2ccccc2F)C1`, the INHIBITION is recorded as 3.69%.
Then `CC(C)n1nnc2c(sc3nc(N4CCOCC4)c4c(c32)CCC4)c1=O`, with 28.6%.
Then `Cc1cccc(CN2Cc3[nH]nc(COc4cccnc4)c3C2)n1`, with 34.9%.
As for `COc1ccc(C(=O)N2CCCC2c2noc(C(C)C)n2)nn1` (stereo unspecified), the INHIBITION was determined as 12.255%.
Then `CCC(NC(=O)COC)c1ccccc1OCC(=O)N1CCCC1` (stereo unspecified), with -4.65%; and `N#Cc1cccnc1N1CCCN(C(=O)CCn2cccn2)CC1`, with 29.2%.
For `Cc1ccc(C(=O)N2CCn3cnc(COCC4CC4)c3C2)cn1` the value was 45.2%.
Then `CCNC(=O)C1CCCN(c2ccc3ccc(F)cc3n2)C1` (stereo unspecified), with 20.8%; and `CC(=O)c1ccc(N2CCC(CO)(CCOc3ccccc3)CC2)nc1`, with 95.1%; and `c1cncc(CN2CCCn3nnc(CN4CCCC4)c3C2)c1`, with -19.8%.
As to `CC1CN(C(=O)NCc2cnn(-c3ccc(F)cc3F)c2)CCO1` (stereo unspecified), the INHIBITION amounted to -2.55%.
Take `CC(C)NC(=O)N1Cc2nccn2CC(COc2cccnc2)C1` (stereo unspecified): the INHIBITION is on record as 22.4%.
For `O=C(NCc1cncc2c1CCN(Cc1ccc(F)cc1)C2)C1CC1` the value was -14.4%; for `Cc1ccnc(NCc2cn3c(C)csc3n2)n1`, -125%; for `CC(C)n1nc(O)c2c1NC(=O)CSC2c1cnn(C)c1` (stereo unspecified), 9.36%.
Then `CC(C)c1noc(-c2ccc(NCCCC3CCOC3)nc2)n1` (stereo unspecified), with 43.9%.
Then `Cc1ccc2cccc(S(=O)(=O)N(C)CC3CCN(C)CC3)c2n1`, with 17.6%; and `Cc1noc([C@@H]2C[C@H](NC(=O)NC3CCCCC3)CN2C)n1`, with 22.2%; and `Cc1cc(C(=O)N2C[C@H](C(C)C)[C@@H](N(C)C)C2)cs1`, with 47.2%.
Consider `N#Cc1ccc(CNCCn2cccn2)c(F)c1`, for which the INHIBITION is reported as 20.74%.
Then `CCc1nc(CN2CCCN(c3cnc4ccccc4n3)CC2)no1`, with 40.5%.
For `O=C(Cc1ccsc1)N1CCCC(c2n[nH]c3ncccc23)C1` (stereo unspecified) the value was 67.7%; for `O=C1CC(c2ccncc2)C2(CCN(CCc3ccccc3)CC2)N1` (stereo unspecified), 90.8%.
For `Cc1ccc(C(=O)N(C)Cc2nccn2CC(F)(F)F)cn1` the value was -16.8%; for `c1ccc(NCc2cn3c(n2)CN(Cc2ccoc2)CC3)nc1`, -13.7%; for `Cc1nc(C)n(C2CCCN(C(=O)c3ccc4[nH]nnc4c3)C2)n1` (stereo unspecified), 21.9%.
For `CSCc1cc(F)ccc1CNC(=O)N1CCC(CO)CC1`, the INHIBITION amounted to 56.6%.
Then `CCCc1nnsc1C(=O)NCC(O)c1cccs1` (stereo unspecified), with 19.9%; and `CO[C@H]1CN(S(=O)(=O)c2ccc(C)cc2)C[C@@]12CCCO2`, with 16.5%; and `CN(Cc1nccn1CC(F)(F)F)C(=O)c1cccc(C#N)c1`, with 41.1%.
For `CC(=O)N1CCC(c2noc(C3CCC(=O)N3)n2)CC1` (stereo unspecified) the value was 18.4%.
As for `O=c1[nH]c2c(c(=O)n1C1CCCCC1)CCC2Nc1ccccc1` (stereo unspecified), the INHIBITION was determined as -22.9%.
For `CC(C)NC(=O)c1ccc2c(c1)C1(CCN(C(C)C)CC1)C(=O)N2` the value was -25.1%; for `O=S(=O)(Cc1ccccc1)NCc1ccco1`, 11.5%.
Then `CC(C)c1nc2c(n1C)CCN(CC(=O)Nc1ccnn1C(C)C)C2`, with 27.4%; and `CCOC(=O)CNC(=O)c1cccnc1Sc1cc(OC)ccc1OC`, with 3.58%; and `Cc1ccc([C@@H]2CN(S(=O)(=O)Cc3ccccc3)C[C@H]2N(C)C)cc1`, with 55.2%.
Regarding `Cc1cccc(CN2C[C@@H]3CCCO[C@@H]3[C@H](Nc3ccccn3)C2)n1`, the INHIBITION is 25.3%.
For `CCCc1nc(C(C)(C)NC(=O)C2CC(=O)N(C3CC3)C2)no1` (stereo unspecified) the value was 40%.
Then `CCn1cc2c(n1)CN(Cc1ccc(C)o1)CC2COCC1CC1` (stereo unspecified), with 63.7%.
Then `COc1cccc(CCC2CCCN(C(=O)c3n[nH]c4c3CCC4)C2)c1` (stereo unspecified), with 81.8%; and `O=C(c1ccc(F)cc1)N1CC[C@H]2[C@H]1CCN2CC1CC1`, with -12.2%.
On to `CC(=O)c1c(O)n(C)c2ccc(C)cc12`, for which the INHIBITION is listed as -10.5%.
`CCc1nc(CN2CCCN(CC(=O)N3CCOCC3)CC2)no1`: the INHIBITION is reported as 13.8%.
With `Nc1cc(CCC2CN(Cc3ccc(C(=O)O)cc3)CCO2)ccn1` (stereo unspecified), the INHIBITION came to 32.8%.
As to `O=C(CC1CCCC1)N1C[C@H](OCc2ccncc2)[C@H]2OCCC[C@H]21`, the INHIBITION came out at -32%.
As for `O=C(NCCc1ccc(F)cc1)NC1CCCc2c1cnn2CCO` (stereo unspecified), the INHIBITION is 18.3%.
Consider `O=C(O)c1ccccc1-c1ccc(Cn2c(=O)cc[nH]c2=O)cc1`, for which the INHIBITION is given as 2.55%.
With `Cc1ccc(N2CCCC(NCc3nnc(-c4ccco4)o3)C2)nn1` (stereo unspecified), the INHIBITION is reported as 11.94%.
Then `Cc1nc(CNC2CCc3nc(C(C)C)nn3C2)oc1C` (stereo unspecified), with 75.2%.
Regarding `O=C(COc1ccc(Cl)cc1Cl)N1CCCSCC1CN1CCOCC1` (stereo unspecified), the INHIBITION stood at 60.1%.
Then `CC(C)N1CCC(c2nccnc2Nc2ncccn2)CC1`, with 42.4%; and `Cc1ccc(CN2CCCC3(CCCCN3S(C)(=O)=O)C2)s1` (stereo unspecified), with 14.9%.
Then `COCCNc1nc(C)nc2c1CCN(CC1CCC(N)CC1)CC2` (stereo unspecified), with 26.6%; and `COCCSCC(=O)NCc1ccnc(N(C)C)c1`, with 46.4%; and `CCCN1CCC(CC(=O)NCc2cc(O)ncn2)CC1`, with 28.7%.
Consider `CCc1nc(-c2cncnc2C2CCNC2)no1` (stereo unspecified), for which the INHIBITION is given as 3.6%.
For `COCCCNC(=O)NCc1ccc(C)cc1` the value was 48.8%; for `COc1ccc(CN2CCCC(Cn3nc(C)nc3C)C2)cc1F` (stereo unspecified), -15.8%.
Turning to `Cc1noc(C)c1CN1CCOC2(CCCN(c3ncccn3)C2)C1` (stereo unspecified), the INHIBITION is -21.1%.
As for `Cc1ccc(N2CCO[C@H]3CN(Cc4ccoc4)C[C@H]32)nn1`, the INHIBITION is on record as 41.6%.
For `COc1ccc(C(=O)N2CC[C@](C)(O)[C@H](C)C2)cc1N1CCOCC1` the value was 54.4%.
As to `N#Cc1cccc(S(=O)(=O)N2CCCCC2CCN2CCCC2)c1` (stereo unspecified), the INHIBITION is 51.3%.
For `CN(C)C(=O)Cn1cc(C(=O)NCCc2ccc(C(F)(F)F)cc2)nn1` the value was -25.9%; for `CCC(=O)N1CCC2(CCC(N3CCCC3)c3ccccc32)CC1` (stereo unspecified), 40.8%.
For `O=C(Cn1cnc2ccsc2c1=O)NCCCc1nnc2ccccn12` the value was 34.3%.
For the molecule `O=S(=O)(CCCS(=O)(=O)c1ccc2c(c1)OCCCO2)c1ccccc1`, the INHIBITION stood at -46.8%.
For `CN(Cc1cccnc1)CC1CC12CCN(Cc1nccs1)CC2` (stereo unspecified), the INHIBITION is given as 45.8%.
Then `COc1cc(N2C[C@@H]3COC[C@@H](Cc4nnc(C)o4)[C@@H]3C2)ncn1`, with 50.3%; and `CCc1cc(N2CCC(NC3CN4CCC3CC4)CC2)nc(N(C)C)n1` (stereo unspecified), with 62.4%.
As for `COc1ccc(Cl)cc1C(=O)N1C[C@@H](NC(=O)N(C)C)[C@H](C(C)C)C1`, the INHIBITION was 0.76%.
Then `O=C(O)C1(O)CCN(c2ccnc3c(C(F)(F)F)cccc23)CC1`, with -48.4%; and `CC(C)(C)Cc1nnc(NCc2ccsc2)o1`, with 53.4%.
Regarding `CC(C)c1nnc(NC(=O)CSCc2cc(=O)n3ccccc3n2)s1`, the INHIBITION is 38.9%.
Regarding `Cn1cnnc1SCc1cc2c(cc1Br)OCO2`, the INHIBITION amounted to 49%.
`CC(CCc1ccccc1)N1CCC(C(=O)Nc2ccccn2)CC1` (stereo unspecified): the INHIBITION amounted to -6.46%.
With `Cc1cccc(C(=O)N2CC(=O)N(c3ccccc3Cl)CC2C)n1` (stereo unspecified), the INHIBITION was 28.2%.
Turning to `CC1c2ncc(Cn3cccn3)n2CCN1Cc1ccc(F)cc1` (stereo unspecified), the INHIBITION is on record as 54.8%.
